Values joined by “and” are separate entries in the source; they are usually repeats but may differ in a detail not shown here. Equal entries are not always repeated. Values without a mark were called inactive. Results filed as inconclusive are left out. Active and inactive are the calls of the source. Unless noted, calls follow the shape of the dose curve; as a rule, active = well fitted curve in the direction sought with a large enough effect in the repeat runs; inconclusive = weak or mixed curves; inactive = no such curve, though single readings can be large; an effect the other way counts as inactive or inconclusive.

Our source for the Potency and outcome values is PubChem BioAssay (Tox21).

A short description of test [1]: qHTS assay to identify small molecule antagonists of the androgen receptor (AR) signaling pathway using the MDA cell line in the presence of 0.5 nM R1881 - cell viability counter screen (AID 1259242). Also: nearly all actives have a fitted effect of over 45% in size. Also: potency is read from the fitted curve at half-maximal effect. A digest of the protocol:
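Viability of MDA-kb2 cells was multiplexed with the luciferase AR readout; after 16 hr with compounds and R1881 at 0.5 nM final, CellTiter-Fluor fluorescence was recorded.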
In general terms: Quantitative high-throughput screening tests each substance at several concentrations.

In test [2] the target is Estrogen receptor (Homo sapiens) (UniProt P03372). Briefly: qHTS assay to identify small molecule antagonists of the estrogen receptor alpha (ER-alpha) signaling pathway using the BG1 cell line in the presence of 0.1 nM 17-beta-estradiol (AID 1259244). Also: nearly all actives have a fitted effect of over 50% in size. Also: potency is read from the fitted curve at half-maximal effect. In short, it runs like this: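 Estradiol at 0.1 nM (final) stimulates the endogenous ER-alpha of VM7Luc4E2 cells carrying an ERE-driven luciferase; compounds are co-incubated 22 h at 37C and luciferase output quantified by luminescence.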

The nature of test [3]: qHTS assay to identify small molecule HDAC inhibitors (AID 1259364).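 Also: wild-type HCT-116 cells with endogenous class I/II HDAC activity; top concentration of the series differs between compounds; nearly all actives have a fitted effect of over 45% in size.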 In short, it runs like this:
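Read-out: luminescence of HDAC-Glo I/II reagent, 30 min RT, reflecting class I/II deacetylase activity in whole HCT-116 cells pre-exposed 2 h to DMSO-dissolved compounds.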

Test [4] in a line: qHTS assay to identify small molecule HDAC inhibitors - cell viability counter screen (AID 1259365). Also: series mostly up to about 92 µM; nearly all actives have a fitted effect of over 50% in size. A digest of the protocol:
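Cytotoxicity was gauged in wild-type HCT-116 cells after a brief 2hr treatment with DMSO-dissolved compounds at 37C and 5% CO2, using CellTiter-Glo luminescence developed for 30min at room temperature.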

Test [5] is described as follows: qHTS assay to identify small molecule agonists of the sonic hedgehog signaling (Shh) pathway - cell viability counter screen (AID 1259366). Also: nearly all actives have a fitted effect of over 50% in size. Also: potency is read from the fitted curve at half-maximal effect. In short, it runs like this:
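Stable Gli1-Luc NIH/3T3 clone, 2,000 cells/well. Compound exposure 24hr at 37C. Read-out: CellTiter-Fluor fluorescence.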

Test [6] is described as follows: qHTS assay to identify small molecule agonists of the sonic hedgehog signaling (Shh) pathway (AID 1259368; calls by dose curve;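 also: NIH/3T3-derived 3T3Gli1-Luc cells carrying a stable Gli1-driven firefly luciferase reporter; series mostly up to about 92 µM; nearly all actives have a fitted effect of over 15% in size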). In short, it runs like this: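 A Gli1 transcriptional response element controlled firefly luciferase in 3T3Gli1-Luc cells. Compounds and a positive control were added 4 hr after plating, and cells were incubated a further 24 hr at 37 C before luminescence detection.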

Test [7] in a line: qHTS assay to identify small molecule antagonists of the sonic hedgehog signaling (Shh) pathway (AID 1259369; calls by dose curve; also: nearly all actives have a fitted effect of over 45% in size; also: potency is read from the fitted curve at half-maximal effect). A digest of the protocol:
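For antagonist detection, the reporter line received test compounds together with conditioned medium, incubated 24hr at 37 C, 5% CO2, then luminescence was recorded following 30min room-temperature luciferase reagent incubation.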

Test [8] can be described thus: qHTS assay to identify small molecule agonists of the androgen receptor (AR) signaling pathway in the presence of an antagonist - cell viability counter screen (AID 1259379). Also: nearly all actives have a fitted effect of over 25% in size. Also: potency is read from the fitted curve at half-maximal effect. In short, it runs like this:
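Seed MDA-kb2 at 3,000 cells/well; incubate 5 hr, 37C, 0% CO2. Add nilutamide to 3.0uM final, then pin compounds at 15 concentrations. Incubate 16 hr. Add CellTiter-Fluor at 15 hr, read fluorescence after 1 hr.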

Test [9] is described as follows: qHTS assay to identify small molecule agonists of the estrogen receptor beta (ER-beta) signaling pathway - cell viability counter screen (AID 1259380). Also: nearly all actives have a fitted effect of over 30% in size. Also: potency is read from the fitted curve at half-maximal effect. In short, it runs like this:
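CellTiter-Glo read, 30 min RT, same wells as bla assay; cells ER-beta-UAS-bla HEK293T; 16 hr compound, 37C; medium 2% charcoal-stripped FBS.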

Test [10] is described as follows: qHTS assay to identify small molecule antagonists of the estrogen receptor beta (ER-beta) signaling pathway - cell viability counter screen (AID 1259382). Also: nearly all actives have a fitted effect of over 55% in size. Also: potency is read from the fitted curve at half-maximal effect. In short, it runs like this:
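In this multiplexed counter screen, cells were seeded at 2,000 per well in medium with 2% charcoal-stripped FBS and incubated 6 hr before compound and 1nM final E2 were added. Sixteen hours later, ATP-based luminescence reported viability.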

Test [11] can be described thus: qHTS assay to identify small molecule agonists or antagonists of the thyroid stimulating hormone receptor (TSHR) signaling pathway - wild type cell line counter screen (AID 1259384; calls by dose curve). In short, it runs like this: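 Counter screen in untransfected Hek293: compounds (15-point titration, triplicate) plus phosphodiesterase inhibitor Ro20-1724 added after 18 h plating; 30 min RT. Intracellular cAMP via competitive d2/cryptate immunoassay, 1 h incubation.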

In test [12] the target is Thyrotropin receptor (Homo sapiens) (UniProt P16473). Briefly: qHTS assay to identify small molecule antagonists of the thyroid stimulating hormone receptor (TSHR) signaling pathway (AID 1259385; calls by dose curve; also: nearly all actives have a fitted effect of over 20% in size). In short, it runs like this: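 Antagonist mode: compound-treated TSHR-expressing HEK293 cells were stimulated with 1.5 ng/mL TSH (final) in presence of Ro20-1724 for 30 min at RT. HTRF cAMP detection after 1 h; each compound tested at 15 concentrations, triplicate.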

A short description of test [13]: qHTS assay to identify small molecule agonists of the estrogen receptor alpha (ER-alpha) signaling pathway in the presence of an antagonist - cell viability counter screen (AID 1259386).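 Also: cells exposed to compounds for 22 h at 37 °C before the viability read; nearly all actives have a fitted effect of over 30% in size.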 Also: potency is read from the fitted curve at half-maximal effect. A digest of the protocol: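 Viability counter screen using VM7Luc4E2 (full-length ER-alpha, four ERE-luciferase). The cells were treated with compounds alongside ICI-182,780 10.0nM for 22hr, and live-cell protease fluorescence was quantified with CellTiter-Fluor.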

Test [14] can be described thus: qHTS assay to identify small molecule antagonists of the sonic hedgehog signaling (Shh) pathway - cell viability counter screen (AID 1259367). Also: nearly all actives have a fitted effect of over 55% in size. Also: potency is read from the fitted curve at half-maximal effect. In short, it runs like this: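 Using CellTiter-Fluor, viability of Gli1-Luc reporter 3T3 cells is read by fluorescence in the wells used for the Shh luciferase assay. Treatment lasts 23 hr with conditioned medium, then reagent 1 hr at 37C.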

Test [15] deals with Estrogen receptor (Homo sapiens) (UniProt P03372). Briefly: qHTS assay to identify small molecule agonists of the estrogen receptor alpha (ER-alpha) signaling pathway in the presence of an antagonist (AID 1259383; calls by dose curve; also: top concentration of the series differs between compounds; nearly all actives have a fitted effect of over 15% in size). In short, it runs like this: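 Stably transfected VM7Luc4E2 reporter cells, kept 5 days in charcoal-stripped serum, received ICI-182,780 at 10.0nM final before compound addition. Following 22hr incubation at 37C and 5% CO2, luciferase signal was read by luminescence.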

Test [16] deals with Estrogen receptor beta (Homo sapiens) (UniProt Q92731). Briefly: qHTS assay to identify small molecule antagonists of the estrogen receptor beta (ER-beta) signaling pathway (AID 1259378; active = well fitted inhibition curve with a large enough effect in the signal ratio in the repeat runs, not every such curve was filed as active; the % refers to the signal ratio; also: potency is read from the fitted curve at half-maximal effect). In short, it runs like this: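 Antagonist mode: compounds added to beta-lactamase reporter HEK293T ER-beta-UAS cells stimulated with E2 (1nM final), 16 hr at 37C. LiveBLAzer B/G FRET substrate, 2 hours room temperature, fluorescence read-out.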
Sequence of Estrogen receptor beta (Homo sapiens) (Q92731 whole entry, looked up): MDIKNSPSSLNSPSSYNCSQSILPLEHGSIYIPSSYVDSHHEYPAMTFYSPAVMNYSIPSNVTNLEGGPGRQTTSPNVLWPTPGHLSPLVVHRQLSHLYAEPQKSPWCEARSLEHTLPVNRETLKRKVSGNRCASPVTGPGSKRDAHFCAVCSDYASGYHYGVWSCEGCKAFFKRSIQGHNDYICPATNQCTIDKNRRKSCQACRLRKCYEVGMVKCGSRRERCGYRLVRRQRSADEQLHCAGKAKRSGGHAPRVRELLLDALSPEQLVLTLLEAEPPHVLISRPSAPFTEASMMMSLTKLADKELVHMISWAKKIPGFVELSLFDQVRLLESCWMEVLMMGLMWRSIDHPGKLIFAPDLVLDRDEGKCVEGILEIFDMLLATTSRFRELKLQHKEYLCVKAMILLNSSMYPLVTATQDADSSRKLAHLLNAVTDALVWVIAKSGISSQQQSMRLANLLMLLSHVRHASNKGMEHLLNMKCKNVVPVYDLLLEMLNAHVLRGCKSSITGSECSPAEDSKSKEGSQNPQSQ

Sequence of Thyrotropin receptor (Homo sapiens) (P16473 whole entry, looked up): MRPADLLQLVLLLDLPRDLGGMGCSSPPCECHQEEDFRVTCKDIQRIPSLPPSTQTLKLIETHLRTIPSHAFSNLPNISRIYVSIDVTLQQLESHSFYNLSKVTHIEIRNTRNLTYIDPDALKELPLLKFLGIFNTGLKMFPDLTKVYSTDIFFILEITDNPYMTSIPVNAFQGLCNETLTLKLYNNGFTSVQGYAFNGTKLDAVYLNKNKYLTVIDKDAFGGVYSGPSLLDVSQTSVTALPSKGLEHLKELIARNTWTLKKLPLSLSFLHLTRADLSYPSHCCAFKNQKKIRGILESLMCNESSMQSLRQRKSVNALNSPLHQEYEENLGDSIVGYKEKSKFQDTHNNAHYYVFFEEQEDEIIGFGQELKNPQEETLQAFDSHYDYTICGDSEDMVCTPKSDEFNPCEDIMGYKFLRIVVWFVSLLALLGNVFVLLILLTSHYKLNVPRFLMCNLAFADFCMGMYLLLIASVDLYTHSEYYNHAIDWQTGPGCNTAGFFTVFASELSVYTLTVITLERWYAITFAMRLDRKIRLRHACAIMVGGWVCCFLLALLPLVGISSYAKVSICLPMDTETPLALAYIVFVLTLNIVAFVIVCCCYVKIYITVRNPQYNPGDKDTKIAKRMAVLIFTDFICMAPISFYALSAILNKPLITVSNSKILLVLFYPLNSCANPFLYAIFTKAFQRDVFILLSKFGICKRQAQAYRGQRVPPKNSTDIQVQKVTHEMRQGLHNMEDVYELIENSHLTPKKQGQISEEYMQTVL
Sequence of Estrogen receptor (Homo sapiens) (P03372 whole entry, looked up): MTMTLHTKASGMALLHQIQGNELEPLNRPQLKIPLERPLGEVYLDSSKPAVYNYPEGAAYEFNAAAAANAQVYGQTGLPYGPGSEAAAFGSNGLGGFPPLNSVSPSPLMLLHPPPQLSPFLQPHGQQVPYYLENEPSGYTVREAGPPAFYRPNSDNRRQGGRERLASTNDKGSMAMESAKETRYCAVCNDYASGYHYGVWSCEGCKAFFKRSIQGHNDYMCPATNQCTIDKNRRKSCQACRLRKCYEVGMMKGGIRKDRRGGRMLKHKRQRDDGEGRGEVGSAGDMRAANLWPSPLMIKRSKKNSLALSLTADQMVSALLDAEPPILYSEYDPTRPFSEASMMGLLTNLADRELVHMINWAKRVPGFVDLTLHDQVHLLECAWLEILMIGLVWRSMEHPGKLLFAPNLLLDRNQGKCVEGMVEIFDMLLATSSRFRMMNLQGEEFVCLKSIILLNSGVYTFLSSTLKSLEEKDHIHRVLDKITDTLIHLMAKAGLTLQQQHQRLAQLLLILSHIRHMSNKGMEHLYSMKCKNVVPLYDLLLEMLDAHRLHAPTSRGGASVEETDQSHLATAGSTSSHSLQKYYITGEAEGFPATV

Turning to `C(=C/c1ccccc1)/c1ccccc1`, the Potency result in test [1], in test [2], in [3], in test [4], in test [5] and in test [6] was “inactive” throughout. For the same compound, the Potency result in [7], in test [8], in [9], in [10], in test [12] and in test [13] was “inactive” in each case. Moreover, the compound was classed as inactive in [11].

Take `CC=O`: the Potency in test [1] is 32 µM (active); in test [2], 0.403 µM (active); in test [5] it was 28.6 µM (active); in test [14] it was 28.6 µM (active); in test [7], 0.0161 µM (active); in test [8], 1.28 µM (active). In addition, the Potency in test [9] is 57 µM (active); in [10], 57 µM (active); in test [13], 10.1 µM (active). The Potency entry in test [3], in test [4], in test [6], in [15] and in test [12] was “inactive” throughout. For the same compound, the result in [11] was inactive.

`CC(C)c1ccccc1N`: the Potency entry in [1], in test [2], in test [3], in [4], in test [5] and in test [14] was “inactive” in each case. Also, the Potency result in test [6], in test [7], in [8], in [9], in [10] and in [15] was “inactive” in each case. Also, the Potency result in [12] and in test [13] was “inactive” each time. Besides, the outcome in test [11] was inactive.

As to `CCCCCCCCCCc1ccccc1`, the Potency entry in test [1], in test [2], in test [3], in test [4], in [5] and in test [14] was “inactive” each time. Moreover, the Potency entry in test [6], in test [7], in [8], in test [9], in test [10] and in test [15] was “inactive” in each case. The Potency entry in [13] is “inactive”.

For the compound `c1ccc(Nc2cccc3ccccc23)cc1`, the Potency result in [1], in test [2], in test [3], in [4], in test [5] and in test [14] was “inactive” throughout. For the same compound, the Potency result in test [6], in test [8] and in test [12] was “inactive” in each case. Further, the Potency in [7] was 30.6 µM (active); in [16], 31 µM (active) and 54.5 µM (active); in test [9], 54.5 µM (active). Also, the call in test [11] was inactive.

As to `CCc1cccc(C)c1`, the Potency entry in test [1], in test [2], in [3], in [4], in [5] and in test [14] was “inactive” throughout. Further, the Potency result in test [6], in test [7], in test [8], in test [9], in test [10] and in test [15] was “inactive” each time. The Potency entry in test [12] was “inactive”. For the same compound, in test [11], the outcome was inactive.

With `Clc1nc2ccccc2s1`, the Potency result in test [1], in test [2], in [3], in test [4], in test [5] and in [14] was “inactive” in each case. Moreover, the Potency entry in test [6], in test [7], in test [8], in [9], in test [10] and in test [15] was “inactive” throughout. For the same compound, the Potency result in test [12] is “inactive”. Moreover, the call in test [11] was inactive.

On to `CCN(CC)c1cccc(C)c1`, for which the Potency result in [1], in test [2], in [3], in test [4], in [5] and in [6] was “inactive” throughout. The Potency entry in test [7], in test [8], in test [9], in [10], in test [15] and in test [12] was “inactive” throughout. In addition, in test [13], the Potency result is “inactive”. Besides, the result in [11] was inactive.
